High-throughput results from PubChem.
Shown are actives, neighbours in structure and some others; about 9.4% of the full set was active somewhere.
HPGD block: inhibitors of human 15-hydroxyprostaglandin dehydrogenase (HPGD); P15428; purified HPGD, NADH fluorescence kinetic, PGE2 substrate; Potency, µM, for the others: top-dose activity change, negative = inhibition, most hits filed as inhibitors; 150,000 tested, 4.3% active; AID 894; active = well fitted inhibition curve with a large enough effect, not every such curve was filed as active; inconclusive = small, poorly fitted or top-dose-only effect, or another doubt; inactive = no such curve, though single readings can be large or run the other way; also: potency is read from the fitted curve at half-maximal effect; % is scaled to controls: 0 for no effect and ±100 for the full control effect
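NADH formation kinetics: reaction with 30 uM PGE2 and 1 mM NAD+ (final), 20 nM enzyme, Tris-HCl pH 8 with Tween 20, after 15 min compound preincubation at room temperature. Fluorescence change, last versus first of five reads.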
IMPase cell inh: IMPase inhibition in cells | P97697 | CHO-M1 cells, IP1 accumulation, HTRF TR-FRET ratio | inhibition (IP1 accumulation), % at 46.1 µM | 120,000 tested, under 10 active; active = well fitted curve in the direction sought with a large enough effect in the signal ratio, not every such curve was filed as active; inconclusive = small, poorly fitted or top-dose-only effect, or a change in a side signal; inactive = no such curve, though single readings can be large or run the other way; the % refers to the signal ratio;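 also: cells stimulated with carbachol in lithium chloride buffer; plate controls were DMSO basal wells for no effect and reference inhibitor wells for full effect; higher means more IMPase inhibition seen as more IP1 and lower FRET ratio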
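Cellular IMPase inhibition is scored as a rise in cytosolic IP1, detected by competitive TR-FRET between d2-labelled IP1 and a europium anti-IP1 antibody. M1-expressing CHO cells were stimulated with carbachol for 30 min at 37C, with lithium (50 mM LiCl) present in the buffer.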
HTT cytoprotect: Huntington cell model cytoprotection by ATP luminescence; PC12 HTT-Q103 induced, cytoprotection, ATP luminescence, 40 h; 230,000 tested, 0.14% active; Potency, µM (highest dose often 56.4 µM), for the others: cytoprotection (ATP increase), actives largely listed as activators; also: potency is read from the fitted curve at half-maximal effect; % of control where 0% means no effect; nearly all actives have a fitted effect of over 45% in size
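Cells were plated at 1500 per well in phenol red-free DMEM with 5% equine and 5% calf serum. Tebufenozide (100 nM final) and compounds were added, then ATPlite reagent, and luminescence was read.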
IMPase Li inh: membrane-permeable IMPase blocker, potentiated with lithium | CHO-M1 cells, IP1 TR-FRET (IP-One), carbachol + lithium | Potency, µM (series often up to 59.4 µM), for inactives: at the top dose activity, negative = IMPase inhibition, most hits filed as inhibitors | 210,000 tested, 0.35% active | AID 1457;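 also: IP1 builds up when IMPase is blocked and the TR-FRET signal falls; potency is read from the fitted curve at half-maximal effect; plate controls were basal vehicle for no effect and high inhibitor control for full effect; nearly all actives have a fitted effect of over 50% in size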
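CHO cells stably expressing M1 receptor (2000/well) were cultured 16–30 h, then exposed to compounds with a small lithium addition for 30 min at 37C. IP1 was measured by TR-FRET competition; AC50 from Hill fits.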
ALDH1A1 inh: inhibitors of human aldehyde dehydrogenase 1A1; 220,000 tested, 7.3% active; Purified ALDH1A1, NADH fluorescence, propionaldehyde substrate; AID 1030; P00352; Potency, µM (top dose mostly 75.3 µM), inactives show at the top dose activity, negative = inhibition, actives largely listed as inhibitors; active = well fitted inhibition curve with a large enough effect, not every such curve was filed as active; inconclusive = small, poorly fitted or top-dose-only effect, or another doubt; inactive = no such curve, though single readings can be large or run the other way;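 also: potency is read from the fitted curve at half-maximal effect; plate controls were no enzyme wells and a reference inhibitor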
Target sequence (P00352 whole entry, looked up): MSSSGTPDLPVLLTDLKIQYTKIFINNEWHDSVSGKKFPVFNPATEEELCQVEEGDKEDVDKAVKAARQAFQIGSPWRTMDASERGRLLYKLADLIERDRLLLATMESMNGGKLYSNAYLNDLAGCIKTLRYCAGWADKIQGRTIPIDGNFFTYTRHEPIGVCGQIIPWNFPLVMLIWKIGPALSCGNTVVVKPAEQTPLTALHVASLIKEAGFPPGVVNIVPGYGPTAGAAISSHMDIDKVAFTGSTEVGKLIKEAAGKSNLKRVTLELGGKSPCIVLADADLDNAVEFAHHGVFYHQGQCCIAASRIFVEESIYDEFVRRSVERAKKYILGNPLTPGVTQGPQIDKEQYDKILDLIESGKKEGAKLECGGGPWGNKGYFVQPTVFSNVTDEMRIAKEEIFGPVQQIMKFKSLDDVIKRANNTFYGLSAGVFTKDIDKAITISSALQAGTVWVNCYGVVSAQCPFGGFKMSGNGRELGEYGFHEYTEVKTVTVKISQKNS
HttQ103 aggreg: reduces HttQ103-GFP aggregates in PC12 cells. 220,000 tested, 1.1% active. PC12 HttQ103-GFP aggregates, Acumen cytometry, 40 h. Potency, µM (top dose mostly 46.1 µM), without a hit: top-dose activity change, negative = inhibition, usual class: inhibitors; also: potency is read from the fitted curve at half-maximal effect; % is scaled to controls: 0 for no effect and ±100 for the full control effect; nearly all actives have a fitted effect of over 60% in size
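PC12 cells with ecdysone-inducible HTT exon1 Q103-GFP, induced by 100 nM tebufenozide, given compounds in a concentration series. GFP aggregates (1–25 um, 6 SD above background) counted in lysates by laser-scanning cytometry, 488 nm excitation.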
HPGD inh cf: confirmation of human HPGD inhibitors; shares compounds with HPGD block; AID 2429; recombinant HPGD, NADH fluorescence, PGE2 substrate; 90 tested, 90% active; Potency, µM (titrated, usually from 57.1 µM), for the others: at the highest dose activity change, negative = inhibition, most hits filed as inhibitors; calls by dose curve
The depositor's hits bear a star; ? = inconclusive; . = no result shown; [ ] = another dose, or the depositor's remark. Unless noted, calls follow the shape of the dose curve; as a rule, active = well fitted curve in the direction sought with a large enough effect; inconclusive = small, poorly fitted or top-dose-only effect, or another doubt; inactive = no such curve, though single readings can be large; an effect the other way counts as inactive or inconclusive.

SMILES	HPGD block	IMPase cell inh	HTT cytoprotect	IMPase Li inh	ALDH1A1 inh	HttQ103 aggreg	HPGD inh cf
NC[C@H]1O[C@@H](n2cnc3c(=O)[nH]c(N)nc32)[C@@H](O)[C@@H]1O	-6.6%	.	-0.2%[10 µM]	8.1%	3.3%[13.5 µM]	.	.
COc1cccc2c1C(=O)c1c(O)c3c(c(O)c1C2=O)C[C@](O)(C(=O)CO)C[C@H]3O[C@@H]1C[C@H](N)[C@H](O)[C@H](C)O1	-9.7%	0.3[20.6 µM]	-254.3%[17.1 µM]	7.2%	-2.6%[20.9 µM]	.	.
Cc1ccccc1C(=O)N1CCc2ccccc2C1	0.631µM*	5.6	-11.2%	40.3%[38.3 µM]	?	?	2.51µM*
CN(C)C(=O)c1ccc(-c2nc(Nc3ccncc3)c3ccccc3n2)cc1	0.159µM*	.	-47.7%	21.4%	0.6%	.	0.112µM*
COc1ccc(OC)c(NC(=O)CNC(=O)Cn2c(C)cc3ccccc3c2=O)c1	-13.0%	-1.5	16.5%	15.0%[38.3 µM]	-7.4%	22.6%[9.22 µM]	.
O=C(CSc1n[nH]c(-c2ccccc2)n1)Nc1ncc(Br)cc1Br	0.794µM*	0.2	22.1%	7.6%[38.3 µM]	7.4%	-21.2%	1.41µM*
COc1ccc(NC(=O)c2sc3nc(Cc4ccccc4)cc(C(F)(F)F)c3c2N)cc1OC	-9.7%	.	.	-9.0%	-2.7%	13.3%	.
COCCNc1ncnc2ccc(-c3ccccc3OC)cc12	.	.	-96.0%	12.2%	?	.	.
Cc1cccc(C(=O)N(Cc2nc3ccccc3c(=O)[nH]2)C2CCCCC2)c1	.	.	9.6%[10 µM]	17.4%	?	4.7%[9.22 µM]	.
CC(=O)Nc1ccc(C(=O)Nc2nc(-c3ccccn3)cs2)cc1	.	.	-60.4%	-0.7%	?	?	.
CC1CCN(C(=O)CCc2ccc(Oc3cc([N+](=O)[O-])cc([N+](=O)[O-])c3)cc2)CC1	1µM*	.	32.0%[10 µM]	19.8%	?	5.1%	0.891µM*
COc1ccc(-c2cc(C(F)(F)F)n3nc(C(=O)N4CCCCC4)cc3n2)cc1OC	0.501µM*	?	-9.7%	-5.2%[38.3 µM]	-11.4%	-20.9%	0.282µM*
CCN1CCc2c(sc(NC(=S)NC(=O)c3ccccc3)c2C#N)C1	-26.6%	-2.4	-19.4%	1.9%[38.3 µM]	?	6.9%	.
COc1ccccc1C(=O)Nc1ccc(C(=O)N2CCCC2)cc1	1.41µM*	3.7	-22.6%	17.6%[38.3 µM]	-4.6%	-4.4%	1µM*
O=C(NCCc1ccccc1)C1CCC(CNc2c(N3CCCCC3)c(=O)c2=O)CC1 (configuration not stated)	6.31µM*	.	.	9.5%	-15.7%	18.6%	6.31µM*
Cc1cc(C)c(C#N)c(SCc2nc3ccccc3c(=O)[nH]2)n1	.	.	-99.1%	12.4%	?	1.5%	.
CNc1c(N)c(=O)oc2ccccc12	.	.	-53.0%	19.0%	-23.2%	4.5%	.
Cc1ccc(S(=O)(=O)N(C)c2ccc(C(=O)N3CCC(C(N)=O)CC3)cc2)cc1	28.2µM*	12.5	-7.2%[0.074 µM]	-14.9%[38.3 µM]	0.8%	10.1%	?
O=C(CCc1ccc(Oc2cc([N+](=O)[O-])cc([N+](=O)[O-])c2)cc1)NC1CCCC1	15.8µM*	.	14.4%[10 µM]	1.1%	-6.5%	20.7%	5.01µM*
O=C(Nc1ccc(C(=O)N2CCCCC2)cc1)c1ccc(Br)cc1	0.631µM*	9.1	-11.7%	-2.0%[38.3 µM]	14.1µM*	?	0.355µM*
CC1CCN(c2c(NCC3CCC(C(=O)NCCc4ccccc4)CC3)c(=O)c2=O)CC1 (configuration not stated)	6.31µM*	.	.	-1.0%	-0.4%	13.6%	6.31µM*
COc1ccccc1NC(=O)c1sc2nc(Cc3ccccc3)cc(C(F)(F)F)c2c1N	-7.4%	2.3	-8.8%	9.0%[38.3 µM]	4.3%	-23.1%	-17.8%
O=C(NCCc1ccc(Cl)cc1)C1CCC(CNc2c(N3CCCCC3)c(=O)c2=O)CC1 (configuration not stated)	-27.6%	.	.	6.3%	-1.6%	14.4%	17.8µM*
O=C(c1ccc(COc2ccccc2Br)cc1)N1CCCCC1	0.0447µM*	-2.4	-15.4%	22.6%[38.3 µM]	?	-30.1%	0.0891µM*
